Source: PubChem BioAssay (National Center for Advancing Translational Sciences (NCATS))
Pf growth 96h – inhibits malaria parasite growth, 96 h; 320,000 tested, 6.9% active; P. falciparum luciferase reporter growth, 96 h; Potency, µM (titrated, usually from 28.7 µM), inactives show at the highest dose activity change, negative = inhibition, hits mostly inhibitors; also: % is scaled to controls: 0 for no effect and ±100 for the full control effect
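Plates of compound plus infected erythrocytes (2% hematocrit, 0.05% parasitemia final) incubate 96 hours, 37 C, 5% CO2. Detection reagent added; reduced luminescence from the parasites' luciferase reporter flags inhibition.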
Sm TGR inh – blocks Schistosoma mansoni thioredoxin glutathione reductase; Q962Y6; purified TGR, DTNB reduction, TNB absorbance 405 nm; Potency, µM (doses to about 114 µM), for the others: top-dose activity change, negative = inhibition, hits mostly inhibitors; 360,000 tested, 3% active; also: % is scaled to controls: 0 for no effect and ±100 for the full control effect; nearly all actives have a fitted effect of over 60% in size
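Kinetic colorimetric format: TGR-catalysed, NADPH-driven DTNB reduction monitored via TNB absorbance. Enzyme dispensed at 20 nM; compound exposure 15 min at room temperature before reaction start.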
AMA1 RON2 block – disrupts binding of P. falciparum AMA1 to RON2; AlphaScreen AMA1-biotinylated RON2 peptide binding; Potency, µM (highest dose often 58.2 µM), inactives show at the top dose activity change, negative = inhibition, usual class: inhibitors; 360,000 tested, 0.2% active; AID 720542;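 also: 0% = vehicle wells and -100% = peptide control; nearly all actives have a fitted effect of over 45% in size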
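AMA1 (3D7) with his tag at 25 nM final met compounds first, then biotinylated RON2 peptide at 25 nM; detection used donor plus acceptor beads, 10 µg/mL apiece, read by AlphaScreen after 30 min at room temperature.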
Pf growth 48h – inhibits P. falciparum growth in the first generation, 48 h | P. falciparum luciferase growth in erythrocytes, 48 h | Potency, µM (doses to about 28.7 µM), for the others: at the top dose activity change, negative = inhibition, most hits filed as inhibitors | 310,000 tested, 5.9% active; also: % is scaled to controls: 0 for no effect and ±100 for the full control effect
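Cell-based growth assay: transgenic P. falciparum expressing firefly luciferase, cultured in red cells within RPMI 1640 containing 0.5% w/v Albumax, 24 mM bicarbonate and gentamycin. A drop in luciferase activity indicates inhibition.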
NS1 function inh – blocks influenza NS1 protein function; Potency, µM (titrated, usually from 46.1 µM), for inactives: at the top dose activity, positive = more growth; 270,000 tested, 0.4% active; AID 2326; calls by dose curve; also: actives are rising curves; nearly all actives have a fitted effect of over 50% in size
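Compounds were scored for reversing the slow growth caused by influenza A NS1 in S. cerevisiae, measured by optical density at 600 nm. Assay medium contained 2% galactose at pH 6.0; NS1-free yeast of the same strain were the positive control.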
The depositor's hits bear a star; u = inconclusive; x = no result given; ! = not active in a repeat; [ ] = remark or other dose. Only some compounds are listed: those with a hit (about 11% of all), similar ones and a draw of the others. Unless noted, calls follow the shape of the dose curve; as a rule, active = well fitted curve in the direction sought with a large enough effect; inconclusive = small, poorly fitted or top-dose-only effect, or another doubt; inactive = no such curve, though single readings can be large; an effect the other way counts as inactive or inconclusive. Potency is read from the fitted curve at half-maximal effect.

SMILES	Pf growth 96h	Sm TGR inh	AMA1 RON2 block	Pf growth 48h	NS1 function inh
CN(C)c1nc(Oc2ccc(=O)[nH]n2)nc(N2CCOCC2)n1	2%	14%	1%	u	11%
CCn1nc(C)c(NC(=O)CC23CC4CC(CC(C4)C2)C3)c1C	8.3µM*	15%	1%	-14%	-10%
O=C(C#Cc1cccc([N+](=O)[O-])c1)c1ccccc1	-7%	-29%	x	x	-187%
Cc1ccc(NC(=O)CN2C(=O)CCc3cc(S(=O)(=O)N4CCOCC4)ccc32)cc1F	x	-1%	x	x	x
CCC(C)NC(=O)c1sc2nc(C)c(C(=O)Nc3ccc(C)cc3C)c(-c3ccc(Br)cc3)c2c1N (stereo unspecified)	x	3%	x	x	x
Cc1cccn2c(=O)c3c(nc12)N1CCCCC1C1(C3)C(=O)N(C)C(=O)N(C)C1=O (stereo unspecified)	2.9µM*	-1%	-6%	u	-3%
O=C(O)c1ccc(S(=O)(=O)Nc2ccc3c(c2)OCCO3)cc1	u	32µM*	7%	21%	15%
O=C(CCNC(=O)c1ccc(Cl)cc1)NCC(c1ccco1)N1CCCCC1 (stereo unspecified)	4.7µM*	-18%	10%	u	x
C#CCOCCOCCOCCNc1nc(N2CCN(C(=O)[C@H](CCC(=O)O)n3cc(C(N)CC(C)C)nn3)CC2)nc(N2CCN(C(=O)[C@H](Cc3ccc(O)cc3)n3cc(C(N)CC(C)C)nn3)CC2)n1 (stereo partly specified)	u	-22%	-2%	u	2%
NC(=O)c1c(NC(=O)CN2CCCC2)sc2c1CCCC2	12µM*	0%	46%	23%	-4%
CC(C)CCn1c(=O)c(C(=O)NCc2ccc3c(c2)OCO3)c(O)c2ccccc21	u	17%	10%	5.9µM*	u
CC1(OC(=O)C2CCCC2)C(=O)C=C2C=C(c3ccsc3)N(CCCCO)C=C2C1=O (stereo unspecified)	u	-19%	-5%	u	4%
CCOC(=O)c1c(-c2ccc(C)o2)csc1NC(=S)NC(=O)c1ccc(F)cc1	7.4µM*	-13%	15%	8.3µM*	6%
Clc1cccc(C2CCN(Cc3nc(COc4ccccc4)no3)C2)c1 (stereo unspecified)	u	35µM*	-4%	-2%	-4%
N#Cc1c(N)oc(-c2cccs2)c1-c1cccs1	13µM*	-21%	-5%	9.3µM*	-64%
O=C(N/N=C\c1cn(-c2ccccc2)nc1-c1ccccc1)c1ccc2c(c1)OCO2	12µM*	2%	-7%	u	3%
Cc1cc(C)cc(NC(=O)CN2C(=O)C3CC=CCC3C2=O)c1 (stereo unspecified)	4%	3%	-5%	-1%	x
Cc1cc(S(=O)(=O)N2CCCOC2CNC(=O)C(=O)NCCc2ccco2)ccc1F (stereo unspecified)	8.3µM*	-16%	10%	-12%	9%
COc1ccc(-n2nc(C(=O)NCC(=O)NCCc3ccc(OC)c(OC)c3)c3ccccc3c2=O)cc1	-19%	-9%	20%	u	-4%
N=c1sc2c(n1Cc1ccccc1)CCCC2	65%	3%	1%	-15%	-2%
Cc1cccc(COC[C@H](CC(C)C)N2CCN(C(=O)c3ccc(C(C)(C)C)cc3)CCC2=O)c1	x	x	-9%	x	x
O=C1OC(COCC#Cc2ccccc2)CN1c1ccccc1 (stereo unspecified)	x	x	14%	x	x
CCCCOc1c(Cl)cc(C(=O)N2CCN(CC(=O)N3CCCC3)CC2)cc1OCC	u	-25%	-6%	12µM*	x
Cn1c(SCc2ccc([N+](=O)[O-])cc2)nnc1-c1ccncc1	3%	2%	-4%	-5%	7%
CCc1nc2c(OCc3ccc(C(=O)N(C)C)cc3)cccn2c1N(C)C(=O)Nc1ccccc1OC	x	x	-6%	x	x
SMILES	Pf growth 96h	Sm TGR inh	AMA1 RON2 block	Pf growth 48h	NS1 function inh
CC(=O)c1c(C)[nH]c(C(=O)COc2cc(C)ccc2C(C)C)c1C	4.7µM*	-2%	-2%	x	1%
CC(=O)c1ccc(N2CCN(C(=O)C3CCCN(c4ncnc5c4nc4n5CCCCC4)C3)CC2)cc1 (stereo unspecified)	u	2%	11%	13µM*	-26%
OCCCNc1nc(-c2ccc(Cl)cc2)nnc1-c1ccccc1	3.7µM*	1%	8%	u	-38%
Cc1ccc(CNC(=O)CCCCn2c(=O)c3ccccc3n(Cc3ccc(Cl)cc3)c2=O)cc1	x	-2%	x	x	x
CC(C)COc1ccc(C(=O)N/C(=C/c2cccc([N+](=O)[O-])c2)C(=O)O)cc1	10%	-5%	-12%	u	u
COc1cc(OC)c(C2CC(=O)N3CN(C)CSC3=C2C#N)cc1OC (stereo unspecified)	u	u	-4%	x	-50%
CCOCCCn1c(SCC(=O)NC2CCCCC2)nc2ccccc2c1=O	x	x	-11%	x	x
FC(F)(F)c1ccc(C2[C@H]3CN(CC4CCCCC4)[C@H](c4ccccc4)C34CC2(c2cccnc2)C4)cc1 (stereo partly specified)	3.3µM*	-29%	-17%	3.3µM*	-1%
O=C(CCN1C(=O)C2CC=C(Cl)CC2C1=O)NCc1ccccc1 (stereo unspecified)	-29%	0%	10%	2%	2%[9.22 µM]
COc1ccc(N(Cc2cccs2)C(=O)COc2cccc(Cl)c2)cc1	x	8%	x	x	x
CCOc1ccc(NC(=O)CN(C)C(=O)c2cc(S(=O)(=O)N(C)C)ccc2N2CCCC2)cc1OCC	-19%	-15%	-3%	10µM*	x
CN(CC(=O)Nc1cccc(F)c1)C(=O)c1cc(-c2ccco2)nc2ccccc12	u	7.9µM*	u	u	x
Cc1noc(-c2ccccc2OCC(=O)Nc2ccccc2[N+](=O)[O-])n1	x	3%	x	x	x
CC(C)(CO)CNC(=O)c1ccc2nc(Cc3cccc(Cl)c3)oc2c1	u	1%	-2%	26%	2%
CC(C)Cn1c(-c2cc(Br)ccc2F)nc2c1c(=O)[nH]c(=O)n2CC(C)C	u	-15%	-8%	u	13%
COc1cc(CC(=O)OCC(=O)N2CC(C)CC(C)C2)cc(OC)c1OC (stereo unspecified)	-6%	5%	-11%	u	1%
Cc1ccc(N(CC(O)COCc2ccco2)S(=O)(=O)c2ccc(C)cc2)cc1 (stereo unspecified)	u	8.9µM*	-29%	42%	u
O=C(CSc1n[nH]c(-c2ccccc2)n1)Nc1ncc(Br)cc1Br	2.9µM*	3%	4%	7%	-10%
C=C1CN(Cc2ccccc2)S(=O)(=O)c2ccccc21	-8%	18µM*	11%	u	-5%
O=C(CCN1CCN2CCCC2C1)N1c2ccccc2Sc2ccc(Cl)cc21 (stereo unspecified)	11µM*!	10%	-4%	u	2%
CCOC(=O)c1[nH]c(C)c(C)c1C	12µM*	0%	10%	19%	-3%
CN(c1ccccc1)S(=O)(=O)c1ccc(NC(=O)C2CC2)cc1	6.6µM*	2%	-6%	34%	-2%
C=CCSc1nnc2c(n1)[nH]c1c(C)cccc12	12µM*	-5%[11.4 µM]	0%	x	-44%
Cc1c(CCC(=O)O)c(=O)oc2cc3occ(C(C)(C)C)c3cc12	1µM*	-3%	9%	-8%	-30%
